TLR9-MyD88 inh – TLR9-MyD88 interaction inhibition | inhibition, % at 4.98 µM | AID 504734 | CHO BLA complementation TLR9-MyD88, CCF4 FRET ratio | 0.21% of 340,000 active | Q9NR96+Q99836;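 active means inhibition above the mean over all tested compounds plus 3 SD, cut at about 21% in these data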
PRMT1 inh – inhibitors of human PRMT1; recombinant PRMT1, activity-based probe fluorescence polarization; inhibition, % at 2.79 µM; 1.3% of 370,000 active;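 active means inhibition above about 21% made by adding two undisclosed values, limit read from the data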
rCAG binder – molecules binding r(CAG) RNA repeats | r(CAG) RNA repeat, TO-PRO-1 dye displacement fluorescence | 1.3% of 370,000 active | inhibition, % at 3 µM;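 active means inhibition above the plate cutoff, the mean of all test compounds on that plate plus 3 SD, cut at about 35% in these data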;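 further: higher means more dye released from RNA so lower well fluorescence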
TLR4 MyD88 comp – TLR4-MyD88 interaction inhibition in cells. O00206+Q99836. 0.18% of 200,000 active. HeLa CL3-4 TLR4/MyD88 BLA complementation, FRET ratio. inhibition, % at 8.4 µM; in the data active means inhibition above about 25%
ABHD5-PLIN5 inh – blocks binding of human ABHD5 to perilipin-5. Q00G26+Q8WTS1. Split G. princeps luciferase complementation, luminescence, 4 h. inhibition, % at 4 µM. 0.78% of 360,000 active. AID 602281;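 active means inhibition above the mean inhibition across every tested compound plus 3 SD, cut at about 22% in these data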
NOD2 RIPK2 PPI – blocks binding of human NOD2 to RIPK2; O43353; CHO BLA complementation NOD2-RIPK2, CCF4 ratio; inhibition, % at 4.98 µM; 0.38% of 360,000 active; AID 624267; in the data active means inhibition above about 21%
Target sequence (O43353 whole entry, looked up): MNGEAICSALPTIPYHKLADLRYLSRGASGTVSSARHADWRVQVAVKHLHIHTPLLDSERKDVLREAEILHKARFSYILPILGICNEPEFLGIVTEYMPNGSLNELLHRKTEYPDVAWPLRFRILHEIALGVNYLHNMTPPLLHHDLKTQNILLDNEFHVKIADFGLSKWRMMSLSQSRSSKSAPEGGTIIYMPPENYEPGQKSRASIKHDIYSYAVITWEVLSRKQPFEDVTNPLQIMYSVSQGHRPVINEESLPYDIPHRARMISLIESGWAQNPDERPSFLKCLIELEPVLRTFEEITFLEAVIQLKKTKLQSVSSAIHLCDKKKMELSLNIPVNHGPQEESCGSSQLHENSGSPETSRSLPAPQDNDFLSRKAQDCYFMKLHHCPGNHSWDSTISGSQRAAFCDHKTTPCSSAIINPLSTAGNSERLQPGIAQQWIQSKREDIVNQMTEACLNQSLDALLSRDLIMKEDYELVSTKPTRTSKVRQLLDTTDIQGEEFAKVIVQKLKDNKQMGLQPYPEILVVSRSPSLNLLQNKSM
rCAG bind conf – r(CAG) RNA repeat binding, confirmation; TO-PRO-1 dye displacement fluorescence; shares compounds with rCAG binder; inhibition, % at 3 µM; AID 652065; 70% of 4,300 active;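 active means inhibition above a per-plate cutoff, the mean inhibition of sample wells plus 3 SD, cut at about 35% in these data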;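 further: loss of TO-PRO-1 fluorescence as compound displaces dye from 1x1 AA loop RNA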
DNA CAG counter – counter-screen for rCAG RNA binders: DNA CAG dye complex inhibitors. 94% of 4,300 active. AID 652068. shares compounds with rCAG binder. inhibition, % at 3 µM. d(CAG) DNA oligo TO-PRO-1 dye displacement, fluorescence;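 active means inhibition above its plate's cutoff, the mean test-well inhibition plus 3 SD, cut at about 4.8% in these data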;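 further: hits displace the dye from DNA and so lower well fluorescence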
PRMT1 confirm – confirmation of human PRMT1 inhibitors; shares compounds with PRMT1 inh; recombinant His-PRMT1, activity-based probe fluorescence polarization; inhibition, % at 2.79 µM; 42% of 3,300 active; AID 687036;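 active means mean inhibition across replicates above the hit cutoff derived for the earlier primary screen, cut at about 22% in these data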
Hits are given with their value; – = inactive; · = no result given. Shown are actives, neighbours in structure and some others; about 3.3% of the full set was active somewhere.

SMILES	TLR9-MyD88 inh	PRMT1 inh	rCAG binder	TLR4 MyD88 comp	ABHD5-PLIN5 inh	NOD2 RIPK2 PPI	PRMT1 confirm	others
CN1C[C@H](CNC(=O)OCc2ccccc2)C[C@@H]2c3cccc4c3c(cn4C)C[C@H]21	–	39	–	–	–	–	–
Cc1cc(/C=C2\C(=O)NC(=O)N(Cc3ccccc3)C2=O)c(C)n1-c1ccc(Cl)c(C(=O)O)c1	–	28	43	–	–	–	–	rCAG bind conf=65;DNA CAG counter=24
C=CCN1C(=O)/C(=C/c2ccc3c(c2)CCCN3CCC)C(=O)NC1=S	–	26	–	–	–	–	–
CN1CCN(c2ccc(/C=C3\C(=O)NC(=S)N(c4cccc(Br)c4)C3=O)o2)CC1	–	–	–	–	–	–	·
CC(C)OC(=O)c1c(N)n(Cc2ccco2)c2nc3ccccc3nc12	–	–	–	–	–	–	·
Cc1ccc(OCCn2cccc2/C=C2/C(=O)NC(=O)N(Cc3ccco3)C2=O)cc1	–	32	36	·	–	–	–	rCAG bind conf=–;DNA CAG counter=8.7
O=Cc1c(C(=O)O)n(Cc2ccccc2F)c2ccccc12	–	–	–	·	–	–	·
COc1ccc(-n2nnnc2C(c2cccs2)N2CCC3(CC2)C(=O)NCN3c2ccccc2)cc1 (centres undefined)	·	–	–	·	–	–	·
Cc1ccc(N2C(=O)NC(=O)/C(=C\C=C\c3ccco3)C2=O)cc1C	–	–	36	–	–	–	·	rCAG bind conf=–;DNA CAG counter=6.2
COc1ccc(OC)c(N2C(=O)NC(=O)/C(=C/c3ccc([N+](=O)[O-])s3)C2=O)c1	–	28	79	–	–	–	58	rCAG bind conf=73;DNA CAG counter=38
O=c1[nH]c2ccccc2n1C1CCN(CCCC(c2ccc(F)cc2)c2ccc(F)cc2)CC1	–	–	–	–	–	–	·
N#Cc1c(/N=C/c2c(O)n(Cc3ccco3)c(=O)[nH]c2=O)sc2c1CCCC2	–	26	–	–	–	–	–
Cc1cccc(C)c1-n1nnnc1C(c1cccc2ccccc12)N1CCC2(CC1)C(=O)NCN2c1ccccc1 (centres undefined)	·	–	–	·	–	–	·
COc1ccc2c(c1)NP(=S)(c1ccccc1)N2C (centres undefined)	–	33	–	·	–	–	–
O=C1CC(=O)N(Cc2ccccc2)C(=S)N1	–	32	72	·	–	–	–	rCAG bind conf=–;DNA CAG counter=–
Cn1cccc1/C=C1\C(=O)NC(=O)N(Cc2ccco2)C1=O	–	31	40	–	–	–	22	rCAG bind conf=–;DNA CAG counter=–
COCCOC(=O)c1c(N)n(Cc2ccco2)c2nc3ccccc3nc12	–	30	–	–	–	–	–
COc1ccc2c(c1)C(NC(C)=O)CCc1cc(OC)c(OC)c(OC)c1-2 (centres undefined)	–	–	–	·	–	–	·
O=c1[nH]c(=O)n(Cc2ccco2)c(O)c1/C=N/N1CCCCCC1	–	–	–	–	–	–	·
CCN1C(=O)/C(=C\c2ccc([N+](=O)[O-])s2)C(=O)NC1=S	·	·	·	–	·	·	·
CSCCC(c1nnnn1C1CCCCC1)N1CCC2(CC1)C(=O)NCN2c1ccccc1 (centres undefined)	·	–	–	·	–	–	·
CN1CCN2c3ccc(N)cc3CC3(C(=O)NC(=O)NC3=O)C2C1 (centres undefined)	·	–	–	·	–	–	·
O=C1NC(=O)N(Cc2ccccc2)C(=O)/C1=C/N1CCCc2ccccc21	–	28	–	–	–	–	–
C[C@]12CCC3=C4CCC(=O)C=C4CC[C@H]3C1CC[C@@H]2O (some centres undefined)	–	–	–	·	–	–	·
Brc1ccc2[nH]cc(C=NN3CCCCCC3)c2c1	–	–	–	·	–	–	·
SMILES	TLR9-MyD88 inh	PRMT1 inh	rCAG binder	TLR4 MyD88 comp	ABHD5-PLIN5 inh	NOD2 RIPK2 PPI	PRMT1 confirm	others
CN1C(=O)C(=Cc2ccc(Sc3ccccc3)o2)C(=O)N(C)C1=S	–	36	54	·	–	–	76	rCAG bind conf=58;DNA CAG counter=21
COC(=O)C1=C(c2ccc(F)cc2OCc2ccccc2)C[C@@H]2CC[C@H]1N2C(=O)N1CCC(O)(c2ccc(Cl)cc2)CC1	–	–	–	·	–	–	·
CCOC(=O)C1SC2(C(F)F)CC1(O)c1c(c(OC)c3occc3c1OC)O2 (centres undefined)	–	29	–	–	–	–	–
CC(=O)Nc1ccc(S(=O)(=O)N2Cc3ccccc3-n3nncc3C2)cc1	–	–	–	·	–	–	·
c1ccc(C(OCCN2CCN(c3ncccn3)CC2)c2ccccc2)cc1	–	–	–	·	–	–	·
COC(=O)C1=C(c2cccc(C#N)c2)C[C@@H]2CC[C@H]1N2C(=O)N1CCC(C)CC1	–	–	–	·	–	–	·
Cc1ccc2cc(C=C(C#N)C#N)c(Cl)nc2c1	–	52	–	–	–	–	22
CC(C)OP(=O)(Oc1ccc(C(O)C(Cl)(Cl)Cl)cc1)OC(C)C (centres undefined)	–	–	–	·	–	–	·
Cc1cc(/C=C2\C(=O)NC(=O)N(Cc3ccco3)C2=O)c(C)n1-c1ccc(O)cc1	–	29	–	–	–	–	–
COc1ccc(P2(=O)Nc3ccccc3N2)cc1	–	–	–	–	–	–	·
O=C1NC(=O)C(=Cc2ccc3c(c2)OCO3)C(=O)N1	·	25	–	–	·	·	–
O=C1CC(N2CCC(n3c(=O)[nH]c4ccccc43)CC2)C(=O)N1c1ccc(F)cc1 (centres undefined)	–	45	–	–	–	–	–
Cc1ccccc1OP(=O)(Oc1ccccc1C)N1CCOCC1	·	–	–	·	–	–	·
CC(C)(C)N1CC(C(=O)c2ccccc2)C1c1ccccc1 (centres undefined)	–	–	–	·	–	–	·
Cc1ccc(/C=C2\C(=O)NC(=S)N(c3cccc(F)c3)C2=O)o1	–	29	45	·	–	–	57	rCAG bind conf=49;DNA CAG counter=20
O=C1NC(=O)N(Cc2ccccc2)C(=O)/C1=C/c1cnc(-c2ccccc2)nc1	–	–	–	–	–	–	·
CN1C(=O)C(=Cc2ccc(Sc3ccccc3)o2)C(=O)N(C)C1=O	–	–	–	–	–	–	·
CN(C)c1ccc(/C=C/C=C2/C(=O)NC(=O)N(c3ccccc3)C2=O)cc1	–	–	–	–	–	–	·
O=C1NC(=O)C(=Cc2c(Cl)cccc2Cl)C(=O)N1	–	31	–	·	–	–	–
CN=C(SCc1ccccc1)c1c(O)n(C)c(=O)n(C)c1=O	–	–	–	–	–	–	·
C=CCN=C(SCC(=O)c1ccc(Cl)cc1)c1c(O)n(C)c(=O)n(C)c1=O	–	29	–	·	–	–	31
